A selection: hits, their analogues and other compounds. The true share with any hit is near 19%.
TGFb SMAD3 inh = inhibitors of TGF-b signaling; HepG2 CAGA-GFP TGF-b/SMAD3 reporter, GFP fluorescence, 18 h; TGF-beta stimulated, 500 pg/mL final; Potency, µM (doses to about 46.1 µM), without a hit: at the highest dose activity, negative = inhibition, actives largely listed as inhibitors; hit rate 1.2% among 410,000; AID 588855; also: potency is read from the fitted curve at half-maximal effect; % is scaled to controls: 0 for no effect and ±100 for the full control effect; nearly all actives have a fitted effect of over 65% in size
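Cell-based qHTS in HEPG2 carrying a CAGA-GFP Smad reporter; compounds added before 500 pg/mL final TGF-beta, 18 h incubation at 37 degrees C, GFP fluorescence quantified per cell by imaging cytometry.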
IL-1B inflam inh = blocks inflammasome-driven IL-1 beta release; hit rate 4.7% among 360,000; THP-1 LPS/ATP IL-1B secretion, AlphaLISA, 16 h; stronger effect = lower value; activity change, % at 57.5 µM; in the data active = activity change below about -50%; inconclusive = mostly about -30% to -49%; also: % is scaled to controls: 0 for no effect and ±100 for the full control effect
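Secreted IL-1B measured by AlphaLISA bead assay after 16 h compound exposure of THP-1 cells; compounds (final up to 57.5 uM) added 1 h before LPS (250 ng/mL) and ATP (1.25 mM) stimulation; lower signal means less secretion.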
TDP1 cell CPT = DT40-hTDP1 cell growth loss with CPT | chicken DT40 Tdp1-/-;hTDP1 cells + 20 nM CPT, ATP luminescence, 48 h | hit rate 12% among 420,000 | Potency, µM (doses to about 46.2 µM), for inactives: at the top dose activity change, negative = growth inhibition, usual class: inhibitors; also: potency is read from the fitted curve at half-maximal effect; % is scaled to controls: 0 for no effect and ±100 for the full control effect; nearly all actives have a fitted effect of over 55% in size
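Chicken DT40 Tdp1-/- cells stably complemented with human TDP1 were seeded at 400 cells/well in medium containing 20 nM camptothecin, exposed to pin-transferred compounds, and grown at 37 °C for at least 48 hr. Viability was read as ATP luminescence.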
HepG2 tox = counter-screen for TGF-b inhibitors: cytotoxicity in HepG2 cells; hit rate 0.76% among 410,000; Potency, µM (titrated, usually from 46.1 µM), for inactives: at the top dose activity change, negative = cytotoxicity, usual class: cytotoxic; HepG2 CAGA-GFP viability, ATP luminescence, 18 h; also: potency is read from the fitted curve at half-maximal effect
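CellTiter-Glo luminescence gave cytotoxicity after 18 hours at 37 degrees C. The cells were HepG2 CAGA-GFP in 1% FBS DMEM, stimulated with 500 pg/mL TGF-beta after compound addition. %Activity was normalised to no-cell wells (complete cell-killing) and DMSO (no toxicity), and curves were fitted and classified.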
S-ASM inh = human S-ASM enzyme inhibition. P17405. AID 504937. hit rate 0.006% among 340,000. placental ASM, HMU-PC fluorogenic substrate, 60 min. Potency, µM (top dose mostly 57.5 µM), for inactives: at the top dose activity change, negative = inhibition, actives largely listed as inhibitors; also: potency is read from the fitted curve at half-maximal effect
Target sequence (P17405 47-631 limits assumed): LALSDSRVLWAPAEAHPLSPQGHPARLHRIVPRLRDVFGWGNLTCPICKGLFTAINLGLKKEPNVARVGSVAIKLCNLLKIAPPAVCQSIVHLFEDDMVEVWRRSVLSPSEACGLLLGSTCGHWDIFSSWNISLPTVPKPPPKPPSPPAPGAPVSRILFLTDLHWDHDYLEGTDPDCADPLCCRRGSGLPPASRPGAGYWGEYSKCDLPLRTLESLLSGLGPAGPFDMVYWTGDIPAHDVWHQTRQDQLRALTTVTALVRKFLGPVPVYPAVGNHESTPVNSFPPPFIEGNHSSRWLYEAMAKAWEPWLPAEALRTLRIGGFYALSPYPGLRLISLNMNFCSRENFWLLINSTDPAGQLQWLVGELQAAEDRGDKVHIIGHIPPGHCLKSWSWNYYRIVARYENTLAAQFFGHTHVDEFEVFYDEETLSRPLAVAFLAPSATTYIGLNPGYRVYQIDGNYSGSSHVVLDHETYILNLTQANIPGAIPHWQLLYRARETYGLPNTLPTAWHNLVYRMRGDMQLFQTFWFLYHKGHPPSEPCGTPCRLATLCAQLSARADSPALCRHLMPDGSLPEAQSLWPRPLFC
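Fluorescence read-out (Ex 386 nm, Em 447 nm) after stopping the reaction at pH 10. Enzyme: ASM from human placenta; substrate HMU-PC0, 9 uM final; 60 min, 37 °C. Compound preincubation 10 min, ambient temperature.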
DT40 TDP1 no CPT = qHTS for Inhibitors of human tyrosyl-DNA phosphodiesterase 1 (TDP1): qHTS in cells in absence of CPT; DT40 Tdp1-/- hTDP1 cells, no CPT, ATP luminescence, 48 h; AID 686978, 2013; Potency, µM (titrated, usually from 46.2 µM), for inactives: top-dose activity change, negative = growth inhibition, most hits filed as inhibitors; hit rate 15% among 420,000; also: potency is read from the fitted curve at half-maximal effect; % is scaled to controls: 0 for no effect and ±100 for the full control effect; nearly all actives have a fitted effect of over 55% in size
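Seeded 400 DT40-hTDP1 cells/well (vehicle DMSO, no 20 nM CPT); pinned compounds; ≥48 hr at 37 °C; CellTiter-Glo luminescence as viability measure.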
Starred values were filed as active, the others as inactive; u = inconclusive; x = no result shown; ! = a repeat was not active. Unless noted, calls follow the shape of the dose curve; as a rule, active = well fitted curve in the direction sought with a large enough effect; inconclusive = small, poorly fitted or top-dose-only effect, or another doubt; inactive = no such curve, though single readings can be large; an effect the other way counts as inactive or inconclusive.

SMILES	TGFb SMAD3 inh	IL-1B inflam inh	TDP1 cell CPT	HepG2 tox	S-ASM inh	DT40 TDP1 no CPT
COc1ccc(-c2cc(C(F)(F)F)nc(-n3nc(C(F)(F)F)cc3C)n2)cc1	u	x	15µM*	-1%	x	13µM*
C[C@H](O)[C@@H]1CN2CCc3c([nH]c4ccc(-c5ccc6c(c5)OCO6)cc34)[C@@H]2C[C@@H]1N(C)C(=O)Nc1ccc(F)cc1	u	-10	2.9µM*	13µM*	x	5.2µM*
Cc1ccc(CNC(=O)C2CCN(C(=O)N3CC(C)Oc4ccc(Cl)cc43)CC2)cc1 (stereo unspecified)	u	x	u	-23%	x	18µM*
COc1ccc2c(c1)N(C)/C(=C/c1cccc[n+]1C)S2	-17%	0	0.26µM*	-37%	-14%	0.01µM*
CCOc1ccccc1NC(=O)COC(=O)CN1C(=O)NC(C)(C)C1=O	5%	-7	-16%	-24%	4%	1%
CCN(CC)C1=N/C(=C\c2ccc(OC)cc2)C(=O)N1c1ccccc1	-17%	u	-13%	10%	334%	u
CCCc1nc(NC2CCCCC2)c(C#N)c2c1COC(C)(C)C2	-5%	8	18µM*	6%	-1%	29µM*
CC(C)CC1Nc2ncnc(N3CCCCC3)c2N(Cc2ccc(Br)cc2)C1=O (stereo unspecified)	u	-5	u	-3%	-1%	16µM*
Cc1ccc2cc(N)ccc2n1	-1%	-4	4%	12%	25%	-7%
COCCNC(=O)c1cc2c(s1)-c1ccc(Cl)cc1SC2	-28%	-57*	-17%	-16%	115%	u
CCc1cccc(C)c1NC(=O)Cn1c(=O)n(-c2ccc(C)cc2)c(=O)c2c1cnn2C	1%	x	-18%	3%	x	-1%
COc1ccc2nc(N3C(=O)/C(=C/c4ccc(Cl)cc4)NC3=S)sc2c1	7%	22	u	-3%	-4%	21µM*
Cc1ccc(C(=O)Nc2cccc(-c3cnc4ccccc4n3)c2)cc1	20%	-11	-7%	1%	-3%	-22%
Cc1cc(NC(=O)C(C)SCC(=O)Nc2ccc(SC(F)F)cc2)no1 (stereo unspecified)	7%	-7	u	6%	-4%	u
COCCCn1c(=N)c(C(N)=S)cc2c(=O)n3cccc(C)c3nc21	-2%	-68*	18µM*	-16%	233%	23µM*
Cc1cc(C)cc(OCC(=O)Nc2cccc(-c3nnc(-c4ccco4)o3)c2)c1	3%	0	u	-1%	-8%	u
COC(=O)c1c(NC(=O)CSc2ncnc3ccccc23)sc(C)c1C	u	12	18µM*	-2%	0%	23µM*
CCC(=O)c1ccc(OC(=O)N2CCOCC2)cc1	1%	-3	6%	0%	5%	3%
Cc1nn(Cc2ccccc2)c(C)c1NC(=O)CSc1n[nH]c(C)c1[N+](=O)[O-]	-16%	11	u	-4%	x	u
CC(=O)Nc1ccc(NC(=O)C(C)OC(=O)CCCOc2ccc(Cl)c(C)c2)cc1 (stereo unspecified)	-20%	7	u	-3%	-6%	u
CCC1CCCCN1C(=O)CCNC(=O)Cn1cnc2ccccc2c1=O (stereo unspecified)	-26%	12	0%	4%	2%	-4%
Cc1ccc(C(=O)Nc2ccc(N3CCN(C(=O)c4ccco4)CC3)cc2)cc1	-8%	-18	-1%	5%	0%	-29%
COc1cccc(Nc2nc(C(N)COCc3ccccc3)cs2)n1 (stereo unspecified)	u	x	u	11µM*	x	u
Cc1ccc(Nc2nc3ccccc3nc2-n2nc(C)cc2C)cc1	2%	5	0%	1%	105%	-8%
Cc1ccccc1CN(C)C[C@@H]1OCc2cnnn2CCCC(=O)N([C@@H](C)CO)C[C@H]1C	13%	8	-17%	8%	x	-27%
SMILES	TGFb SMAD3 inh	IL-1B inflam inh	TDP1 cell CPT	HepG2 tox	S-ASM inh	DT40 TDP1 no CPT
O=C1OC2(O)C3C4C=CC(C4)C3C(=O)N2c2ccccc21 (stereo unspecified)	-7%	0	3%	-2%	1%	9%
Cc1cccc(CNc2ccnc(-c3ccccc3CN(C)C)n2)c1	x	x	13µM*	x	x	7.3µM*
CCOC(=O)Cn1c(=O)oc2cc(S(=O)(=O)N3CCN(c4cc(C)ccc4C)CC3)ccc21	u	x	18µM*	-19%	x	u
O=C(Nc1cccc(-c2cccc(F)c2)c1)C1CCN(Cc2ccco2)CC1	u	-18	u	-60%	0%	u
COc1ccc(Nc2ncnc3c2cnn3-c2ccc(C)cc2)cc1Cl	10%	x	u	2%	x	23µM*
O=C(C[C@H]1C=C[C@H](NC(=O)Nc2ccccc2F)[C@@H](CO)O1)NCc1ccc(-c2ccccc2)cc1	x	12	-14%	x	x	-23%
Cc1cccc(Nc2nnc(SCC(=O)Nc3ncc(C(F)(F)F)cc3Cl)s2)c1C	u	12	u	-19%	-18%	u
NC(=O)c1c(NC(=O)c2ccncc2)sc2c1CCCC2	-40%	-9	u	-28%	-1%	16µM*
CC(=O)c1cccc(NC(=O)c2ccc3c(c2)CCN3S(=O)(=O)c2ccccc2)c1	-16%	7	15µM*	-21%	3%	21µM*
CCN(CC)CCCN=C1N[C@@H](c2cccc(F)c2)C(C(=O)OC)=C(C)N1Cc1ccccc1	u	-5	u	-109%	0%	u
NC(=S)N=Nc1ccc(NN=C(N)N)cc1	-9%	-23	1.3µM*	3%	-5%	1.5µM*
COc1ccc(C(=O)O)cc1S(=O)(=O)Nc1cc(Cl)ccc1N1CCOCC1	9%	4	-3%	1%	1%	11%
COc1cc(-c2cc3n(C)c(C)c(CCC(=O)NCc4ccccc4)c(=O)n3n2)cc(OC)c1OC	-1%	x	15µM*	-23%	x	-69%
O=c1[nH]c(/C(Cl)=C/c2cc(Cl)ccc2O)nc2cc(Cl)ccc12	-21%	-105*	13µM*	-13%	-5%	13µM*
COc1ccccc1C1=NN(C2=NN=C(N)Cc3ncnn32)C(O)(C(F)(F)F)C1 (stereo unspecified)	-11%	u	-3%	-9%	4%	-1%
